{
  "source": "PubChem BioAssay (NCATS)",
  "key": {"[1]": {"target": "Alpha-galactosidase (Coffea arabica) (UniProt Q42656)", "sequence (Q42656 whole entry, looked up)": "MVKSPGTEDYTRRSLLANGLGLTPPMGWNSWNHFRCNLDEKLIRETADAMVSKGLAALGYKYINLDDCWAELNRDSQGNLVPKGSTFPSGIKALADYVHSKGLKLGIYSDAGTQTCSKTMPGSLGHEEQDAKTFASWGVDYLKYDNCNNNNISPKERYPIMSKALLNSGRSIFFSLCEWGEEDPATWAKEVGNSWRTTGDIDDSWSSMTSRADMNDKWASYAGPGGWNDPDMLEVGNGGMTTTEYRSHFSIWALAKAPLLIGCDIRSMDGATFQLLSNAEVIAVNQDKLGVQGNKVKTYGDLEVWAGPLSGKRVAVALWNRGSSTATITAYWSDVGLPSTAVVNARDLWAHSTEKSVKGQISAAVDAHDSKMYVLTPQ", "experiment": "Counterscreen for Glucocerebrosidase Inhibitors: qHTS Assay for Coffee Bean alpha-Galactosidase at pH 5.9 (AID 998)", "in_short": "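In 50 mM citric acid pH 5.9 with 0.005% Tween-20, coffee bean enzyme hydrolyses 80 uM 4-MU alpha-D-galactopyranoside over 20 min at RT. Activity is normalized to controls; AC50 comes from Hill-modelled concentration-response data.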"}, "[2]": {"experiment": "Cell Viability - LYMP2-026 (AID 989); note: nearly all actives have a fitted effect of over 50% in size; note: potency is the fitted concentration of half-maximal effect", "in_short": "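Cytotoxicity read as ATP-dependent luminescence (CellTiter-Glo, 30 min room temperature) after 24 h compound treatment at 37 C. LYMP2-026 lymphoblastoid line seeded at 2500 cells/well; AC50 derived by standard Hill equation.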"}, "[3]": {"experiment": "Cell Viability - LYMP1-002 - Assay at 24 hr (AID 993); note: potency is the fitted concentration of half-maximal effect", "in_short": "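qHTS cytotoxicity at 24 h: CellTiter-Glo ATP luminescence in lymphoblastoid line LYMP1-002 incubated with compound at 37 °C. Concentration-response modeled with the Hill equation for AC50; tetraoctylammonium bromide served as positive control.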"}, "[4]": {"experiment": "Cell Viability - LYMP1-002 - Assay at 40 hr (AID 994); note: nearly all actives have a fitted effect of over 60% in size; note: potency is the fitted concentration of half-maximal effect", "in_short": "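Cytotoxicity was read as loss of cellular ATP (CellTiter-Glo luminescence) after 40 hr compound exposure at 37 C of 2500 LYMP1-002 lymphoblastoid cells per well. Concentration-response data were fitted with the standard Hill equation to give AC50.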"}, "[5]": {"target": "DNA repair nuclease/redox regulator APEX1 (Homo sapiens) (UniProt P27695)", "sequence (P27695 whole entry, looked up)": "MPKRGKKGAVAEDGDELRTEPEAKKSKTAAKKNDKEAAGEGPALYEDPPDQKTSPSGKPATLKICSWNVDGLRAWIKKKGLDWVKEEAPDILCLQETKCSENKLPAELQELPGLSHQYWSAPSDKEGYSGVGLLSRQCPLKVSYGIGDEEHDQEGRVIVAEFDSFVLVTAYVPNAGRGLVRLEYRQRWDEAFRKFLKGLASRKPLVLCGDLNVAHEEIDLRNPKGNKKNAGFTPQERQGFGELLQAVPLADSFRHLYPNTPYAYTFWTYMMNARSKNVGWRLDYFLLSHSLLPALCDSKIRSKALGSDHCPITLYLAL", "experiment": "qHTS Validation Assay for Inhibitors of the Human Apurinic/apyrimidinic Endonuclease 1 (APE1) (AID 1705;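 note: TAMRA fluorescence gain over two minutes as APE1 cuts a quenched THF abasic duplex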)", "in_short": "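Substrate: 50 nM final fluorophore/quencher THF-abasic duplex. Enzyme preincubated with compounds 15 min, RT. Progress derived from fluorescence difference, third minus first kinetic read.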"}, "[6]": {"target": "Alpha-galactosidase A (Homo sapiens) (UniProt P06280)", "sequence (P06280 whole entry, looked up)": "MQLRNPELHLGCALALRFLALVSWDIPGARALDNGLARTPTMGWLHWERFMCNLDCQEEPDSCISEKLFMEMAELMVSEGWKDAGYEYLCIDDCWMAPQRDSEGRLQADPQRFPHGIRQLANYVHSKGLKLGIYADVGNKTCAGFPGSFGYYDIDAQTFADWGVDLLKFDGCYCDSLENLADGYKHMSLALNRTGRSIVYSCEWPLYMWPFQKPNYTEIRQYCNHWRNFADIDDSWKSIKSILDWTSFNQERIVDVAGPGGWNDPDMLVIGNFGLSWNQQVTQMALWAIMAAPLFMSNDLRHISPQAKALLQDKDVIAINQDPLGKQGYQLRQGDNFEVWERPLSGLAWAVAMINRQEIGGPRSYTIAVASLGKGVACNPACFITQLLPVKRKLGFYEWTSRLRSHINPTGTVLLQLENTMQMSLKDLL", "experiment": "Counterscreen for Glucocerebrosidase Inhibitors: qHTS Assay for Human alpha-Galactosidase at pH 4.5 (AID 992)", "in_short": "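Each compound is preincubated briefly with 2 nM enzyme before substrate addition (80 uM); plates then sit 20 min at ambient temperature, are quenched with 1M NaOH/1M glycine, and read fluorometrically.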"}, "[7]": {"target": "alpha-glucosidase (Oryza sativa, rice) (UniProt Q653V4)", "experiment": "Counterscreen for Glucocerebrosidase Inhibitors: qHTS Assay for Rice alpha-Glucosidase at pH 5.0 (AID 997)", "in_short": "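Endpoint fluorogenic assay at pH 5.0: compounds (0.7 nM to 77 uM) titrated against 4 nM rice enzyme and 400 uM 4-MU-alpha-glucoside for 20 min at room temperature; NaOH/glycine stop, read ex 365/em 440 nm, Hill-fitted AC50.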"}, "[8]": {"experiment": "qHTS Assay for Lipid Storage Modulators (AID 1519; calls by dose curve)", "conditions": "Drosophila S3 cells, BODIPY lipid droplet/cell ratio, laser cytometry, cells loaded with oleic acid", "in_short": "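Cells seeded at 5,000 per well were treated with compounds over a concentration series and loaded with oleic acid (400 uM, as added). Lipid droplet fluorescence (488 nm excitation, 500-530 nm channel) was read by laser-scanning cytometry and normalized to 20 uM Triacsin C.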"}},
  "note": "Inconclusive results are not listed. Entries that show only a call come without a potency. A structure can be active in one record and inactive in another. Activity calls are given as the source filed them. Unless noted, calls come from the whole dose curve; as a rule, active = well fitted curve in the direction sought with a large enough effect; inconclusive = small, poorly fitted or top-dose-only effect, or another doubt; inactive = no such curve, though single readings can be large; an effect the other way counts as inactive or inconclusive.",
  "data": [
    {"compound": "Clc1ccccc1C(c1ccccc1)(c1ccccc1)n1ccnc1", "values": [
      {"measurement": "outcome", "setting": "[1]", "result": "inactive"}
    ]},
    {"compound": "Oc1c(Br)cc(Br)cc1Br", "values": [
      {"measurement": "Potency", "setting": "[2]", "result": "inactive"},
      {"measurement": "Potency", "setting": "[3]", "result": "inactive"},
      {"measurement": "Potency", "setting": "[4]", "result": "inactive"}
    ]},
    {"compound": "Cc1ccc(=O)n(-c2ccccc2)c1", "values": [
      {"measurement": "outcome", "setting": "[1]", "result": "inactive"}
    ]},
    {"compound": "Cc1ccc(C(=O)Nc2ccc(S(=O)(=O)O)c3cc(S(=O)(=O)O)cc(S(=O)(=O)O)c23)cc1NC(=O)c1cccc(NC(=O)Nc2cccc(C(=O)Nc3cc(C(=O)Nc4ccc(S(=O)(=O)O)c5cc(S(=O)(=O)O)cc(S(=O)(=O)O)c45)ccc3C)c2)c1", "values": [
      {"measurement": "outcome", "setting": "[1]", "result": "inactive"}
    ]},
    {"compound": "Oc1ccc(Cl)cc1Sc1cc(Cl)ccc1O", "values": [
      {"measurement": "Potency", "setting": "[4]", "result": "50.1 µM (active)"}
    ]},
    {"compound": "C[C@@H]1C[C@@H]([C@H](O)CC2CC(=O)NC(=O)C2)C(=O)[C@@H](C)C1", "values": [
      {"measurement": "Potency", "setting": "[2]", "result": "1 µM (active)"},
      {"measurement": "Potency", "setting": "[3]", "result": "inactive"},
      {"measurement": "Potency", "setting": "[4]", "result": "1.26 µM (active) and inactive"}
    ]},
    {"compound": "OCc1cc(C(O)CNCCCCCCOCCCCc2ccccc2)ccc1O", "note": "(configuration not stated)", "values": [
      {"measurement": "outcome", "setting": "[1]", "result": "inactive"}
    ]},
    {"compound": "COC(=O)[C@@H](N)Cc1ccc(O)c(O)c1", "values": [
      {"measurement": "outcome", "setting": "[1]", "result": "inactive"}
    ]},
    {"compound": "Clc1ccc(Cn2c(CN3CCCC3)nc3ccccc32)cc1", "values": [
      {"measurement": "outcome", "setting": "[1]", "result": "inactive"}
    ]},
    {"compound": "CC[C@H]1CN2CCc3cc(OC)c(OC)cc3[C@@H]2C[C@@H]1C[C@H]1NCCc2cc(OC)c(OC)cc21", "values": [
      {"measurement": "outcome", "setting": "[5]", "result": "inactive"}
    ]},
    {"compound": "CCCCCCCCCCCC[N+](C)(C)CCOc1ccccc1", "values": [
      {"measurement": "Potency", "setting": "[2]", "result": "39.8 µM (active)"},
      {"measurement": "Potency", "setting": "[3]", "result": "7.94 µM (active)"},
      {"measurement": "Potency", "setting": "[4]", "result": "31.6 µM (active)"}
    ]},
    {"compound": "OC(CN1CCC(Cc2ccc(F)cc2)CC1)c1ccc(Cl)cc1", "note": "(configuration not stated)", "values": [
      {"measurement": "outcome", "setting": "[1]", "result": "inactive"}
    ]},
    {"compound": "N[C@@H](Cc1c[nH]c2ccc(O)cc12)C(=O)O", "values": [
      {"measurement": "outcome", "setting": "[1]", "result": "inactive"}
    ]},
    {"compound": "C[C@]12CCC(=O)C=C1CC[C@@H]1[C@@H]2C(=O)C[C@@]2(C)[C@H]1CC[C@]2(O)C(=O)CO", "values": [
      {"measurement": "outcome", "setting": "[1]", "result": "inactive"}
    ]},
    {"compound": "C[N+](C)(C)CCOC(=O)CCC(=O)OCC[N+](C)(C)C", "values": [
      {"measurement": "outcome", "setting": "[1]", "result": "inactive"}
    ]},
    {"compound": "COCC(=O)O[C@]1(CCN(C)CCCc2nc3ccccc3[nH]2)CCc2cc(F)ccc2[C@@H]1C(C)C", "values": [
      {"measurement": "outcome", "setting": "[1]", "result": "inactive"}
    ]},
    {"compound": "O=C(CCl)c1ccc(Cl)cc1Cl", "values": [
      {"measurement": "Potency", "setting": "[2]", "result": "6.31 µM (active)"},
      {"measurement": "Potency", "setting": "[3]", "result": "15.8 µM (active)"},
      {"measurement": "Potency", "setting": "[4]", "result": "25.1 µM (active)"}
    ]},
    {"compound": "CC(C)(C)c1ccc(C(O)CCCN2CCC(C(O)(c3ccccc3)c3ccccc3)CC2)cc1", "note": "(configuration not stated)", "values": [
      {"measurement": "outcome", "setting": "[1]", "result": "inactive"}
    ]},
    {"compound": "CNC[C@H](O)c1ccc(O)c(O)c1", "values": [
      {"measurement": "outcome", "setting": "[1]", "result": "inactive"}
    ]},
    {"compound": "CCCCNc1cc(C(=O)O)cc(S(N)(=O)=O)c1Oc1ccccc1", "values": [
      {"measurement": "outcome", "setting": "[1]", "result": "inactive"}
    ]},
    {"compound": "Cc1nc2sccn2c(=O)c1CCN1CCC(=C(c2ccc(F)cc2)c2ccc(F)cc2)CC1", "values": [
      {"measurement": "outcome", "setting": "[1]", "result": "inactive"}
    ]},
    {"compound": "COP(=O)(OC)OC=C(Cl)Cl", "values": [
      {"measurement": "Potency", "setting": "[2]", "result": "inactive"},
      {"measurement": "Potency", "setting": "[3]", "result": "inactive"},
      {"measurement": "Potency", "setting": "[4]", "result": "12.6 µM (active) and inactive"}
    ]},
    {"compound": "CNC(=O)Oc1cccc2ccccc12", "values": [
      {"measurement": "Potency", "setting": "[2]", "result": "inactive"},
      {"measurement": "Potency", "setting": "[3]", "result": "inactive"},
      {"measurement": "Potency", "setting": "[4]", "result": "inactive"}
    ]},
    {"compound": "C[C@]12C=CC(=O)C=C1CC[C@H]1[C@@H]3C[C@@H](O)[C@](O)(C(=O)CO)[C@@]3(C)C[C@H](O)[C@@]12F", "values": [
      {"measurement": "outcome", "setting": "[1]", "result": "inactive"}
    ]},
    {"compound": "C[C@H](N)[C@H](O)c1ccc(O)c(O)c1", "values": [
      {"measurement": "outcome", "setting": "[6]", "result": "inactive"},
      {"measurement": "outcome", "setting": "[7]", "result": "inactive"},
      {"measurement": "outcome", "setting": "[1]", "result": "inactive"},
      {"measurement": "activity change, negative = inhibition", "setting": "[8]; at 25.7 µM (top of the series)", "result": "-2.9% (inactive)"},
      {"measurement": "max response", "setting": "[8]; measured here: cell count channel max response", "result": -12, "unit": "%"},
      {"measurement": "max response", "setting": "[8]; measured here: lipid channel max response", "result": -13.5, "unit": "%"}
    ]},
    {"compound": "CC(C)NCC(O)COc1ccc(COCCOC(C)C)cc1", "note": "(configuration not stated)", "values": [
      {"measurement": "outcome", "setting": "[1]", "result": "inactive"}
    ]},
    {"compound": "CN(C)C(=S)SSC(=S)N(C)C", "values": [
      {"measurement": "Potency", "setting": "[3]", "result": "0.316 µM (active)"},
      {"measurement": "Potency", "setting": "[4]", "result": "3.98 µM (active)"}
    ]},
    {"compound": "C#CCN(C)Cc1ccccc1", "values": [
      {"measurement": "outcome", "setting": "[1]", "result": "inactive"}
    ]},
    {"compound": "COc1nc(C)nc(Cl)c1NC1=NCCN1", "values": [
      {"measurement": "outcome", "setting": "[1]", "result": "inactive"}
    ]}
  ]
}
